For seven sequences, binding signal results are on record in publication PMC7862700, “An all-to-all approach to the identification of sequence-specific readers for epigenetic DNA modifications on cytosine”.

Common to all, as to assay: DAPPL (digital affinity profiling via proximity ligation, sequencing); 10 mM Tris-HCl pH 7.5, 50 mM NaCl, 1 mM DTT, 4% glycerol, room temperature, 30 min; GST-TFs on glutathione beads, 16-mer random dsDNA library, 0.1% formaldehyde crosslink after washing; high values mean tight binding
Common to all, as to settings: protein: recombinant; tags: N-terminal GST; dsDNA, one strand shown

One experiment concerns the target T1, ERF (Homo sapiens, UniProt P50548 1-548).
T1 sequence: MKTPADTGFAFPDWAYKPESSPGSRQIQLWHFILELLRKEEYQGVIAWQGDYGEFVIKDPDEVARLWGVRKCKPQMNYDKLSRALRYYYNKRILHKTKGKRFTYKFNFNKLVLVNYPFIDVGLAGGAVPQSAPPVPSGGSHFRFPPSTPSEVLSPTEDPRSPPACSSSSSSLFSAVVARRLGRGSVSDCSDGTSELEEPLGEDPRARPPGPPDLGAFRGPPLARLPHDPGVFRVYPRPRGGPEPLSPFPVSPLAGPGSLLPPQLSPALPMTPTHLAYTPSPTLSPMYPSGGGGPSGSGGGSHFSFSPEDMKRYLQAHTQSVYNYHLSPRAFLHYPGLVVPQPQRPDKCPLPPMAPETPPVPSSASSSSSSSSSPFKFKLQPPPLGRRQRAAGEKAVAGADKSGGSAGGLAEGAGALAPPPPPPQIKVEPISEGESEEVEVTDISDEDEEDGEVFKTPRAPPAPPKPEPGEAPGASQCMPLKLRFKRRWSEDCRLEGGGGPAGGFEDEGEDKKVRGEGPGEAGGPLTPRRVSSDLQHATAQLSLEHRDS
The gist of the method:
(§1)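 Each value of binding signal is a hexamer's read frequency for a factor divided by the same hexamer's frequency in the tag-only sample. Barcoded, bead-captured GST fusions of human transcription factors made in yeast were pooled with that sample and incubated with 200 nmole of a random double-stranded 16-mer DNA library in Tris/NaCl/DTT/glycerol buffer at room temperature for 30 min. Washing, 0.1% formaldehyde crosslinking, proximity ligation, PCR and Illumina NextSeq500 sequencing followed.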

The target in the next experiment is T2, ETV3L (Homo sapiens, UniProt Q6ZN32 1-361).
T2 sequence: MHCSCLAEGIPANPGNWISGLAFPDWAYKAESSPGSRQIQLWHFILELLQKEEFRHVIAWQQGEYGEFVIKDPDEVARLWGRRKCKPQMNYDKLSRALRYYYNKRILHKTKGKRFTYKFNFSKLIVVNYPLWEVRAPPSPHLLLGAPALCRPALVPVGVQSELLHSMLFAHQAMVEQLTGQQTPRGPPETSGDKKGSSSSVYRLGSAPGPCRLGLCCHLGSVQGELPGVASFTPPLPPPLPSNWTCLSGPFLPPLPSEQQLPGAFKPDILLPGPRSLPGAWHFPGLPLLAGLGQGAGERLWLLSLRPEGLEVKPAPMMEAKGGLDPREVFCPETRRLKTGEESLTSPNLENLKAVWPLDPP
Put shortly: as §1

The next experiment has as its target T3, ETS2 (Homo sapiens, UniProt P15036 1-469).
T3 sequence: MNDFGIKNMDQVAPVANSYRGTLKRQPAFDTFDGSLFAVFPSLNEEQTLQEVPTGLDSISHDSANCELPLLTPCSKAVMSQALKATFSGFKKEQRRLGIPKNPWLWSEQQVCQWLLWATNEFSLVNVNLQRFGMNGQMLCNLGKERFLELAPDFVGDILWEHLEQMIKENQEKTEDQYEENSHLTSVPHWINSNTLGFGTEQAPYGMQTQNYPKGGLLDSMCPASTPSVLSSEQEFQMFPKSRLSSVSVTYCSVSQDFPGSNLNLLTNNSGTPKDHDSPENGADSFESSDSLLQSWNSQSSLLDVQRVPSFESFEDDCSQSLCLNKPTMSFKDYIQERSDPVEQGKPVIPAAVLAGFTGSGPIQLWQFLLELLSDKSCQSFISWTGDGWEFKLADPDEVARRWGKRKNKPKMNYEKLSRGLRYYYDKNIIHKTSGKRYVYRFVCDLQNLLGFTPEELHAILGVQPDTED
The gist of the method: as §1

A further experiment has as its target T4, SPDEF (Homo sapiens, UniProt O95238 1-335).
T4 sequence: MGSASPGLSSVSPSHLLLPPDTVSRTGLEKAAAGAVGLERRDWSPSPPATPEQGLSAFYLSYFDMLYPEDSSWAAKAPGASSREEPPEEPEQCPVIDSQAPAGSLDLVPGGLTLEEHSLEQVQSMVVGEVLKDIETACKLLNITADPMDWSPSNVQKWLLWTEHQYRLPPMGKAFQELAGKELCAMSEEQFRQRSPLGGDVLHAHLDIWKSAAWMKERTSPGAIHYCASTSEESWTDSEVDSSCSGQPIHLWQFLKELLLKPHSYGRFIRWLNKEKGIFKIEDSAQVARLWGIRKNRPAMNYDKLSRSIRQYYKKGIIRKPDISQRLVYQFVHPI
The gist of the method:
as §1

For the next experiment, the target named is T5, ETV7 (Homo sapiens, UniProt Q9Y603 1-341).
T5 sequence: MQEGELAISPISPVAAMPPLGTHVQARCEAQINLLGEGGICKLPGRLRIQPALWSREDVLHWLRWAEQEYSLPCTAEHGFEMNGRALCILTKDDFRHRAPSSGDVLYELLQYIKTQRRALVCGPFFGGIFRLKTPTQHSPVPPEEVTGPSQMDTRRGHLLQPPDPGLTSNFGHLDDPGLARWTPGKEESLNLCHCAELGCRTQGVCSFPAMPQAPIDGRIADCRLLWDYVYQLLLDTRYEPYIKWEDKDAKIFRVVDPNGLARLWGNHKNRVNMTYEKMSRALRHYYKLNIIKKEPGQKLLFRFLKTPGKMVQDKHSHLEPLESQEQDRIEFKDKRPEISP
Put shortly: as §1

Another experiment deals with T6, ELF5 (Homo sapiens, UniProt Q9UKW6-2 1-255).
T6 sequence: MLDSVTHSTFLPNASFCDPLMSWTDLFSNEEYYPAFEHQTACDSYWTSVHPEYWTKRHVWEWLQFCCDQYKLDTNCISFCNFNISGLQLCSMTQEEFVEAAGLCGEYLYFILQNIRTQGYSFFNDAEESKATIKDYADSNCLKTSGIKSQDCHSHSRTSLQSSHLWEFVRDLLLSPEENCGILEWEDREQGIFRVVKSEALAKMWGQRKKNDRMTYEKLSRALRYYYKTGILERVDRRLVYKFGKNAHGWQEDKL
The gist of the method:
as §1

In the next experiment the target is T7, ETV3 (Homo sapiens, UniProt P41162-2 1-143).
T7 sequence: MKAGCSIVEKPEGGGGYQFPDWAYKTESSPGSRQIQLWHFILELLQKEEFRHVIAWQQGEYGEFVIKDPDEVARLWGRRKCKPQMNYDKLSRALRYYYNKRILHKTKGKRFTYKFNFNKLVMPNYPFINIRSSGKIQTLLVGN
Put shortly:
as §1

A further experiment deals with ETV6 (Homo sapiens, UniProt P41212 1-452). The gist of the method:
as §1

ETV6, sequence (P41212 whole entry): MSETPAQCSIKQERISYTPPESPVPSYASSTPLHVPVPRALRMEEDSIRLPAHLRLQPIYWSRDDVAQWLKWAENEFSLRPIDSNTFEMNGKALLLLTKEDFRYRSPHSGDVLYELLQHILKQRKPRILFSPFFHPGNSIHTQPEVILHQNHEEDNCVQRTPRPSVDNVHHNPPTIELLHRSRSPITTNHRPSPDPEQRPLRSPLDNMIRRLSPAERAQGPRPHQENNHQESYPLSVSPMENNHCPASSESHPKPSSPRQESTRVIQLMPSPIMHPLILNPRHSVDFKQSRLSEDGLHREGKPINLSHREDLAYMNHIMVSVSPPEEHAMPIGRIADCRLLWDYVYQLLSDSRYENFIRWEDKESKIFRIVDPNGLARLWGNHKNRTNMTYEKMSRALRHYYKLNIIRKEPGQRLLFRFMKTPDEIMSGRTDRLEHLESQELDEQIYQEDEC

With CACGAA, the binding signal with ERF was 1.18 fold enrichment (6-mer frequency, TF over GST control); with ETV3L it was 1.01 fold enrichment (6-mer frequency, TF over GST control); in the experiment with ETS2, 1.12 fold enrichment (6-mer frequency, TF over GST control); with SPDEF, 1.08 fold enrichment (6-mer frequency, TF over GST control); with ETV7, 1.16 fold enrichment (6-mer frequency, TF over GST control); with ELF5, 1.02 fold enrichment (6-mer frequency, TF over GST control). Also, the binding signal in the experiment with ETV3 was 1.05 fold enrichment (6-mer frequency, TF over GST control); with ETV6, 1.07 fold enrichment (6-mer frequency, TF over GST control).

Regarding TAGGAA, the binding signal with ERF was 1.17 fold enrichment (6-mer frequency, TF over GST control); in the experiment with ETV3L, 1.15 fold enrichment (6-mer frequency, TF over GST control); in the experiment with ETS2 it was 1.19 fold enrichment (6-mer frequency, TF over GST control); with SPDEF, 1.11 fold enrichment (6-mer frequency, TF over GST control); with ETV7, 1.04 fold enrichment (6-mer frequency, TF over GST control); with ELF5, 1.29 fold enrichment (6-mer frequency, TF over GST control). Besides, the binding signal was 1.22 fold enrichment (6-mer frequency, TF over GST control) with ETV3 and 1.37 fold enrichment (6-mer frequency, TF over GST control) with ETV6.

Regarding CCGGTA, the binding signal was 1.4 fold enrichment (6-mer frequency, TF over GST control) with ERF; 1.46 fold enrichment (6-mer frequency, TF over GST control) with ETV3L; 1.54 fold enrichment (6-mer frequency, TF over GST control) in the experiment with ETS2; 1.96 fold enrichment (6-mer frequency, TF over GST control) with SPDEF; 1.35 fold enrichment (6-mer frequency, TF over GST control) in the experiment with ETV7; 1.83 fold enrichment (6-mer frequency, TF over GST control) in the experiment with ELF5. The binding signal with ETV3 is 1.68 fold enrichment (6-mer frequency, TF over GST control); with ETV6, 1.65 fold enrichment (6-mer frequency, TF over GST control).

As for TATCAG, the binding signal was 1.13 fold enrichment (6-mer frequency, TF over GST control) in the experiment with ERF; 1.11 fold enrichment (6-mer frequency, TF over GST control) with ETV3L; 1.15 fold enrichment (6-mer frequency, TF over GST control) in the experiment with ETS2; 1.26 fold enrichment (6-mer frequency, TF over GST control) with SPDEF; 1.07 fold enrichment (6-mer frequency, TF over GST control) with ETV7; 1.06 fold enrichment (6-mer frequency, TF over GST control) with ELF5. The binding signal in the experiment with ETV3 is 1.12 fold enrichment (6-mer frequency, TF over GST control); with ETV6, 1.12 fold enrichment (6-mer frequency, TF over GST control).

With GAAGCG, the binding signal was 1.29 fold enrichment (6-mer frequency, TF over GST control) with ERF; 1.32 fold enrichment (6-mer frequency, TF over GST control) in the experiment with ETV3L; 1.33 fold enrichment (6-mer frequency, TF over GST control) in the experiment with ETS2; 1.29 fold enrichment (6-mer frequency, TF over GST control) with SPDEF; 1.36 fold enrichment (6-mer frequency, TF over GST control) with ETV7; 1.35 fold enrichment (6-mer frequency, TF over GST control) in the experiment with ELF5. For the same sequence, the binding signal with ETV3 is 1.36 fold enrichment (6-mer frequency, TF over GST control); in the experiment with ETV6 it was 1.43 fold enrichment (6-mer frequency, TF over GST control).

As to TTTGTG, the binding signal is 1.23 fold enrichment (6-mer frequency, TF over GST control) with ERF; 1.12 fold enrichment (6-mer frequency, TF over GST control) in the experiment with ETV3L; 1.11 fold enrichment (6-mer frequency, TF over GST control) with ETS2; 1.23 fold enrichment (6-mer frequency, TF over GST control) in the experiment with SPDEF; 1.2 fold enrichment (6-mer frequency, TF over GST control) with ETV7; 1.18 fold enrichment (6-mer frequency, TF over GST control) with ELF5. The binding signal was 1.13 fold enrichment (6-mer frequency, TF over GST control) with ETV3 and 1.14 fold enrichment (6-mer frequency, TF over GST control) with ETV6.

Regarding ACCCTG, the binding signal with ERF was 1.04 fold enrichment (6-mer frequency, TF over GST control); in the experiment with ETV3L it was 1.05 fold enrichment (6-mer frequency, TF over GST control); with ETS2, 1.01 fold enrichment (6-mer frequency, TF over GST control); with SPDEF it was 1.03 fold enrichment (6-mer frequency, TF over GST control); in the experiment with ETV7, 1.04 fold enrichment (6-mer frequency, TF over GST control); in the experiment with ELF5, 1.03 fold enrichment (6-mer frequency, TF over GST control). The binding signal was 1.13 fold enrichment (6-mer frequency, TF over GST control) with ETV3 and 1.07 fold enrichment (6-mer frequency, TF over GST control) in the experiment with ETV6.
